Only some compounds are listed: those with a hit (about 2.3% of all), similar ones and a draw of the others.
Chronic BCR inh = qHTS Assay to Find Inhibitors of Chronic Active B-Cell Receptor Signaling. 0.05% of 340,000 active. ABC-DLBCL IkBa-CBG/CBR reporter, luminescence ratio, 4 h. AID 493014, 2011. Potency, µM (doses to about 46.1 µM), actives largely listed as inhibitors; active = well fitted inhibition curve with a large enough effect in the signal ratio, with a control signal flat, not every such curve was filed as active; inconclusive = small, poorly fitted or top-dose-only effect, or effect the other way, or a change in a side signal; the % refers to the signal ratio
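TMD8 human ABC-DLBCL cells with doxycycline-inducible IκBα–green luciferase fusion and unfused red luciferase, in 0.5% FBS medium; compounds up to 46 uM, 4 h at 37C. Green/red luminescence ratio, filter-overlap corrected, fitted to concentration-response curves.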
Abeta rescue = qHTS for compounds that reverse cellular toxicity of Amyloid beta (A-beta) peptide in yeast: Primary Screen; yeast expressing A-beta42, growth rescue, OD600, 48 h; response scale: 0% DMSO, 100% iron-clioquinol control; Potency, µM (doses to about 46.1 µM), hits mostly activators; 0.063% of 410,000 active; AID 1347071, 2019; also: nearly all actives have a fitted effect of over 55% in size
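Yeast growth medium received pinned compounds, then yeast cells expressing toxic A-beta were added; plates incubated at 30 C for 48 hr. Growth read as absorbance at 600 nm, normalized to DMSO and equimolar FeCl3 plus clioquinol controls.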
FUS suppressor = qHTS for Suppressors of FUS Proteinopathy: Primary screen using FUS-linked yeast assay. Potency, µM (highest dose often 76.6 µM), most hits filed as activators. AID 1347120, 2019. 0.24% of 390,000 active. S. cerevisiae FUS-expressing, growth rescue, OD600, 24 h; also: nearly all actives have a fitted effect of over 55% in size
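Compound concentration series was pinned onto galactose-induced FUS-expressing yeast seeded at OD 0.005. Plates sat 24hr at 30C; absorbance at 600 nm gave growth. DMSO served as background control.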
TDP-43 yeast inh = qHTS of TDP-43 Inhibitors; Potency, µM (top dose mostly 46.1 µM), hits mostly activators; TDP-43 expressing yeast growth rescue, BacTiter-Glo, 24 h; 1.8% of 410,000 active; AID 652104, 2013; also: nearly all actives have a fitted effect of over 50% in size
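In this qHTS, compounds that restore growth of yeast expressing TDP-43 appear as activators. Cells (OD600=0.02, galactose medium, raffinose-pregrown) are incubated with compound 24 hr at 30 deg C and growth is quantified by BacTiter-Glo.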
uPA generation = qHTS for Inhibitors of Cell Surface uPA Generation; cell surface uPA generation assay, qHTS; Potency, µM (highest dose often 38.3 µM), most hits filed as inhibitors; 0.31% of 330,000 active; active = well fitted inhibition curve with a large enough effect; inconclusive = small, poorly fitted or top-dose-only effect; inactive = no such curve, though single readings can be large or run the other way; tested in mouse RAW 264.7 cells; also: nearly all actives have a fitted effect of over 55% in size
aSyn yeast inh = qHTS of alpha-syn Inhibitors; Yeast expressing alpha-synuclein, growth rescue, BacTiter-Glo, 24 h; Potency, µM (series often up to 46.1 µM), most hits filed as activators; 0.14% of 370,000 active; also: nearly all actives have a fitted effect of over 65% in size
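Galactose-induced alpha-syn yeast (OD600=0.02, raffinose-pregrown) + pinned cpd, 24 hr, 30 deg C; growth by BacTiter-Glo luminescence. Growth restoration scores as activation.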
A number is an active result; 0 = inactive; ? = inconclusive; - = not tested or not shown. Unless noted, calls follow the shape of the dose curve; as a rule, active = well fitted curve in the direction sought with a large enough effect; inconclusive = small, poorly fitted or top-dose-only effect, or another doubt; inactive = no such curve, though single readings can be large; an effect the other way counts as inactive or inconclusive.

SMILES	Chronic BCR inh	Abeta rescue	FUS suppressor	TDP-43 yeast inh	uPA generation	aSyn yeast inh
Cc1ccc(C)c(CN2C(=O)NC3(CCCCCC3)C2=O)c1	0	?	0	22µM	-	0
Nc1cc(C(=O)c2ccccc2)ccc1[N+](=O)[O-]	0	0	0	8.9µM	0	0
N/C(=N\OC(=O)CCCc1ccccc1)c1cccnc1	0	0	-	0	0	0
Cc1cc(Br)cn2c(Cc3cccc(Cl)c3)c(-c3cccc(Cl)c3)nc12	-	0	0	0	-	0
COc1cc(/C=C/C(=O)c2ccc(C)cc2)ccc1OCC#N	?	0	-	20µM	0	0
Nc1c(Cl)ncnc1N/N=C/c1ccccn1	?	0	0	0	0	0
CSc1nncc(/C(C)=N\Nc2cccc(C)c2)n1	0	0	0	0	0	0
CCOC(=O)[C@]12CCCC=C1N(Cc1ccco1)C(=O)[C@H](CC(=O)N1CCC(c3ccccc3)CC1)C2	-	0	0	0	-	0
CC(C)(C)NC(=O)CSc1nc2scc(-c3ccccc3)c2c(=O)[nH]1	0	0	-	0	0	0
Cc1nn(Cc2ccccc2Cl)c(C)c1NC(=O)c1cc(C(C)C)on1	-	0	0	?	-	-
CCOc1ccccc1C(=O)Nc1cc(Cl)ccc1O	?	0	0	2.82µM	0	0
CC1CCCN(c2nc(-c3ccccc3O)nc3ccccc23)C1 (stereo unspecified)	-	0	0	20µM	-	0
CCCCCCCCN1C(=O)[C@H](CC(=O)N2CCOCC2)C[C@@]2(C(=O)OC)CC(C)(C)CC=C12	-	0	13µM	?	-	?
CCOC(=O)CSc1nc2ccccc2n1CC(=O)NC(C)(C)C	0	0	0	0	0	0
COc1ccc2c(c1)N=C(c1[nH]c3ccccc3c1CCN1C(=O)c3ccccc3C1=O)[C@]2(O)CCN1C(=O)c2ccccc2C1=O	-	-	18µM	-	-	-
CS(=O)(=O)N1CCN(C(=O)Cc2ccc([N+](=O)[O-])cc2)CC1	0	0	0	0	0	0
CCN(CC)CCCNC(=O)c1[nH]c(C)c(C(=O)NC2CCCCC2)c1C	0	0	0	0	0	0
COc1cc(C#Cc2c(-c3cncn3C)n(C)c3ccc(-c4ccc5cc[nH]c5c4)cc23)cc(OC)c1	0	0	?	20µM	?	0
COc1ccccc1CNc1nc2cc(-c3ccccc3C)sc2c(=O)n1C	-	0	0	20µM	-	?
Fc1ccc(C[n+]2csc3ccccc32)cc1	0	0	-	28µM	0	0
C#CCOC(=O)c1cc(Cl)c(=O)n(Cc2ccc(Cl)cc2Cl)c1	0	0	0	20µM	0	0
Cc1ccc(-n2c(C)nc3c(cnn3-c3ccccc3Cl)c2=O)cc1C	0	0	0	11.2µM	0	0
N#Cc1c(N)nc2c(c1-c1ccc(Br)s1)CCCC2	0	0	-	0	0	0
COc1ccc(C(C)(NC(C)=O)c2nc(-c3ccc(F)c(Cl)c3)cs2)cc1 (stereo unspecified)	-	0	?	35µM	-	0
CCN(CC)c1ccc(NS(=O)(=O)c2ccc(-c3cnc(C4CC4)o3)cc2)c(C)c1	-	0	0	0	-	-
CN(C)CCNc1nc(-c2ccco2)c2c(c1C#N)CC(C)(C)OC2	0	0	0	0	0	0
O=C1c2ccccc2NC(c2ccc(F)cc2)N1Cc1ccco1 (stereo unspecified)	0	0	?	0	0	0
Cn1nc(C(F)(F)F)c(C(=O)Nc2ccc(F)cc2F)c1Cl	?	0	0	0	0	0
CN(CC(=O)Nc1cccc(Cl)c1)S(=O)(=O)/C=C/c1ccccc1	-	0	0	17.8µM	-	?

Screens (PubChem)
